According to PubChem BioAssay:
Activity calls are given as the source filed them. Unless noted, the rule behind the calls is not given here.

Assays:
[1] = system: Wnt5a (protein binding on small-molecule microarray); experiment: Wnt5a binders on small-molecule microarray, primary screen, biophysical, 635/667 nm fluorescence (AID 1142); details: 635 nm fluorescence, higher = more signal;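 note: fluorescence read at 667 nm with signal to noise per printed feature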
[2] = cell viability in Huh7 cells, primary screen, cytotoxicity control for HCV replication inhibitor project, CellTiter-Glo luminescence, basal, 48 h (AID 1143); details: Huh7 HCV replicon, higher = more signal, called active from +8 up or from −8 down;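 note: Huh7 hepatoma cells carrying a hepatitis C replication reporter with no stimulus; test concentration not given here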
[3] = P. aeruginosa biofilm formation inhibitors, primary screen, PAO1 strain, BacTiter-Glo luminescence, LB-PBS (AID 1144); details: 12 h, higher = more signal
[4] = CREB reporter modulators without forskolin, primary screen, cell-based, PC12, CRE-LacZ reporter, unstimulated (AID 1145); details: no forskolin, luminescence, 4.5 h, higher = more signal, called active from +8 up or from −8 down
[5] = CREB reporter modulators under forskolin, primary screen, cell-based, PC12, CRE-LacZ reporter, forskolin-stimulated (AID 1146); details: luminescence, 4.5 h, higher = more signal, called active from +8 up or from −8 down;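 note: PC12 cells with 6xCRE LacZ reporter stimulated by forskolin 10 µM; beta-galactosidase reporter signal reflecting CREB driven transcription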
[6] = target: Streptavidin (Streptomyces avidinii) (UniProt P22629); experiment: streptavidin binders on small-molecule microarray, primary screen, artefact control for SMM compound annotation, biophysical, 635/667 nm fluorescence (AID 1147); details: streptavidin binding, higher = more signal;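 note: signal reflects streptavidin binding to arrayed compounds as a control protein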
[7] = small-molecule binders of probe aInhba, primary screen, biochemical, small-molecule microarray, 635/667 nm fluorescence (AID 1148); details: higher = more signal;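 note: score merges 667nm spot fluorescence with signal-to-noise for antibody binding to printed compounds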
Torsin-1A (Homo sapiens) [8] = target: Torsin-1A (Homo sapiens) (UniProt O14656); experiment: torsin A binders from cell lysate, primary screen, small-molecule microarray, wild-type, 635/667 nm (AID 1149); details: COS7 hTOR1A-WT lysate, 635 nm fluorescence, higher = more signal
Torsin-1A (Homo sapiens) [9] = target: Torsin-1A (Homo sapiens) (UniProt O14656); experiment: small-molecule binders of mutant TOR1A in lysate, primary screen, cell lysate, small-molecule microarray, COS7 lysate, 635/667 nm fluorescence (AID 1150); details: COS7 hTOR1A mutant lysate, 635 nm fluorescence, higher = more signal;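 note: score pools 667 nm emission and signal to noise measuring lysate protein binding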
[10] = system: Sonic hedgehog protein (Shh); experiment: small-molecule binders of Shh protein, primary screen, biochemical, small-molecule microarray, 635/667 nm fluorescence (AID 1151); details: small-molecule microarray binding, 635 nm fluorescence; higher = more signal;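 note: Shh protein binding to compounds spotted on small-molecule microarray slides; score combines spot fluorescence intensity with signal-to-noise across triplicate slides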

Sequence of Torsin-1A (Homo sapiens) (O14656 whole entry, looked up): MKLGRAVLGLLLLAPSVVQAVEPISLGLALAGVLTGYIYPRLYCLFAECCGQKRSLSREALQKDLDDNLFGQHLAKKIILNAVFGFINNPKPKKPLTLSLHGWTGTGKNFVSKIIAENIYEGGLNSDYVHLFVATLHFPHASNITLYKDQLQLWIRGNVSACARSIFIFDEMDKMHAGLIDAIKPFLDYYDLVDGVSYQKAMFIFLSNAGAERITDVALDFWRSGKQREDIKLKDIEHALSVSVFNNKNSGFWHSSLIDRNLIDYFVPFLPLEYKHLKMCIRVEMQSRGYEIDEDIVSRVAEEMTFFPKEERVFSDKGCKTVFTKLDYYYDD
Sequence of Streptavidin (Streptomyces avidinii) (P22629 whole entry, looked up): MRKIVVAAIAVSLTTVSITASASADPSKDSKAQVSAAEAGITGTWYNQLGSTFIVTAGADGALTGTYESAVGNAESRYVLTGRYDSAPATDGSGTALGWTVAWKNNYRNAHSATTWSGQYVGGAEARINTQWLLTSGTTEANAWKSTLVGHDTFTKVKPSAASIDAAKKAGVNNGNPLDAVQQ

Row | Compound | composite z-score [1] | z-score [2] | z-score [3] | z-score [4] | z-score [5] | composite z-score [6] | composite z-score [7] | composite z-score (Torsin-1A (Homo sapiens) [8]) | composite z-score (Torsin-1A (Homo sapiens) [9]) | composite z-score [10]
1 | CO[C@H]1O[C@H](CO)[C@@H](OC(=O)CCc2ccccc2)[C@@H]2OC(=O)[C@@H](Cc3ccccc3)C/C=C/C[C@H](Cc3ccccc3)C(=O)O[C@@H]12 | 0.411 | -2.33 (inactive) | -0.605 (inactive) | -0.655 (inactive) | -0.43 (inactive) | 0.29 | -0.315 | -0.293 | 0.169 | 0.476
2 | COC(=O)C1=CC(CCCO)=CC(c2cccs2)N(Cc2cccc(OC(F)(F)F)c2)C=C1C(=O)OC (stereo not given) | 0.237 | -3.26 (inactive) | 0.759 (inactive) | -0.815 (inactive) | 0.0187 (inactive) | 1.93 | -0.0619 | 1 | 1.56 | -0.403
3 | COCCOC(=O)N1C(=O)[C@@]2(c3cc(C#CCNC(N)=O)ccc31)[C@H](C(N)=O)[C@H]1C(=O)O[C@H](c3ccccc3)[C@H](c3ccccc3)N1[C@@H]2c1ccccc1OCCO | 0.273 | 0.406 (inactive) | -0.0139 (inactive) | -0.465 (inactive) | 0.0355 (inactive) | 0.0571 | 0.183 | 0.112 | 0.25 | 0.878
4 | C=CCNC(=O)[C@@H]1[C@H]2C(=O)O[C@H](c3ccccc3)[C@H](c3ccccc3)N2[C@H](c2ccc(O)cc2)[C@@]12C(=O)N(C(=O)OCCOC)c1ccc(C#CC3=CCCCC3)cc12 | 0.432 | -2.12 (inactive) | 0.411 (inactive) | 0.346 (inactive) | -0.0705 (inactive) | 0.268 | 0.0705 | 0.87 | 0.686 | 1.86
